ssDAF12 agonist – activators of S. stercoralis DAF-12 nuclear receptor; AID 652126; actives 1% (n = 370,000); HEK293 ssDAF-12/GRIP1 lit1-tk-luc reporter, luminescence; % of 3 µM dafachronic acid response; activation, % at 6.8 µM;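 active = activation above the mean over all tested compounds plus 3 SD, cut at about 0.9% in these data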;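 note: 0% = DMSO-only wells and 100% = 3 µM delta7-dafachronic acid wells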
AHR activator – activators of human aryl hydrocarbon receptor; AHR-responsive luciferase reporter cells, luminescence; activation, % at 5 µM; actives 2.5% (n = 320,000); in the data active = activation above about 47%;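 note: 0% = vehicle wells and 100% = reference agonist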
hgDAF12 agonist – agonists of H. glycines DAF-12 nuclear receptor; AID 687014; activation, % at 6.8 µM; actives 1.8% (n = 370,000); HEK293 GAL4-hgDAF12 UAS-luciferase reporter, agonist luminescence; normalized to butyrate control;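 active = activation above a cutoff set at the mean of all screened compounds plus 3 SD, cut at about 10% in these data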;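 note: 0% = DMSO wells and 100% = sodium butyrate wells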
DAX1 inh-1 – inhibitors of DAX1 repression of SF-1 activated StAR promoter; HEK293T StAR-luciferase reporter, SF-1/DAX-1 repression relief; inhibition, % at 6.8 µM; actives 1.1% (n = 370,000);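 active = inhibition above the mean over all tested compounds plus 3 SD, cut at about 3.6% in these data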;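 note: 0% = DAX-1 cells with DMSO and 100% = cells lacking DAX-1 with DMSO; higher inhibition means more luminescence from relief of DAX-1 repression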
DAX1 inh-2 – inhibits human nuclear receptor DAX1; HEK293 Gal4-DAX1 luciferase reporter, luminescence; actives 0.99% (n = 340,000); AID 504766; inhibition, % at 6.75 µM; P51843;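 active = inhibition above the mean over all tested compounds plus 3 SD, cut at about 4.2% in these data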;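 note: 0% = DAX1-transfected cells with DMSO and 100% = empty-vector control cells with DMSO; inhibition shows as a rise in luminescence from relieved DAX1 repression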
Target sequence (P51843 207-470 limits assumed): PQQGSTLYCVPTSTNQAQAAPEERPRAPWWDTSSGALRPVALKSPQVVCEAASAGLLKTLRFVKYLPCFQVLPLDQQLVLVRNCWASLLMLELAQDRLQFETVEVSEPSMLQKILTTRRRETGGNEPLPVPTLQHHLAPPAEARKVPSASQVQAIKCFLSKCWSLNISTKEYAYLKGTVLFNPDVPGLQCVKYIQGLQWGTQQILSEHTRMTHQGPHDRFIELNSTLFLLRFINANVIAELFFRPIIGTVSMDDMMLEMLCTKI
hcDAF-12 act – activators of H. contortus DAF-12 nuclear receptor | HEK293 hcDAF-12 lit1-tk-luc reporter, luminescence; 0% DMSO, 100% Δ7-dafachronic acid | activation, % at 6.8 µM | actives 1.4% (n = 370,000);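 active = activation above the mean of all tested compounds plus 3 SD, cut at about 5.5% in these data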;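 note: 100% = response to 3 µM Δ7-dafachronic acid high control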
hgDAF12 ag – hgDAF-12 agonism, confirmation assay; shares compounds with hgDAF12 agonist; HEK293 GAL4-hgDAF12 luciferase reporter, agonist mode; percent of butyrate response; activation, % at 6.8 µM; actives 80% (n = 3,300); AID 743050;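 active = mean activation over triplicate wells above the hit cutoff derived from the earlier primary screen, cut at about 11% in these data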;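 note: 0% = DMSO low control and 100% = 2 mM sodium butyrate high control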
LXR ag 2 – LXR-beta agonism as DAF-12 counter-screen; shares compounds with hgDAF12 agonist; 3,300 tested, under 10 active; HEK293 Gal4-LXR luciferase reporter, 24 h; AID 743051; activation, % at 6.8 µM;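 active = mean activation of the triplicate above a set limit carried over from the primary screen, none filed active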
Target sequence (P55055 whole entry, looked up, the tested form may be a part): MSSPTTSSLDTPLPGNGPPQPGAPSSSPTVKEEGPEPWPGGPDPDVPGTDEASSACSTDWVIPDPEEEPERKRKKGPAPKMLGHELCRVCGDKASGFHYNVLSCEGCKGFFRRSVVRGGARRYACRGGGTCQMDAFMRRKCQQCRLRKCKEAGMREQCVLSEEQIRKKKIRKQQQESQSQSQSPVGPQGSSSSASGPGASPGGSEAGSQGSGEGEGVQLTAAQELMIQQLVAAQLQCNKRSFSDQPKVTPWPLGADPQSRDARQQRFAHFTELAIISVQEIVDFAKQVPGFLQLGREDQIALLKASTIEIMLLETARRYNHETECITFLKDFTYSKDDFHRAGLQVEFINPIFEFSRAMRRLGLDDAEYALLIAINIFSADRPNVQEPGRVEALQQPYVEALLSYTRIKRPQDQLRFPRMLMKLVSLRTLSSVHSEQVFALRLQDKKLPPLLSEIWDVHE
Starred values were filed as active, the others as inactive; x = no result shown. Only some compounds are listed: those with a hit (about 5.7% of all), similar ones and a draw of the others.

SMILES | ssDAF12 agonist | AHR activator | hgDAF12 agonist | DAX1 inh-1 | DAX1 inh-2 | hcDAF-12 act | hgDAF12 ag | LXR ag 2
COc1ccc(-c2cn3cc([N+](=O)[O-])ccc3n2)cc1OC | -1.7 | -5.3 | 8.0 | 0.0 | 2.9 | -1.1 | x | x
Cn1cc([C@]2(O)C(=O)Nc3cccc(Cl)c32)c2ccccc21 | -0.7 | x | 0.9 | -0.9 | x | 1.0 | x | x
N#C/C(=C\c1ccc[nH]1)C(=O)c1ccccc1 | -1.1 | -3.5 | 2.8 | 0.1 | 0.1 | 0.4 | x | x
CCc1ccc(NC(=O)Nc2cccs2)cc1 | -0.5 | -1.1 | 14.3* | 1.4 | 2.1 | 4.1 | 18.1* | 0.6
O=C(c1ccccc1)c1ccccn1 | -0.9 | -2.8 | -1.6 | -0.4 | 0.2 | 0.1 | x | x
Cc1cccn2cc(-c3cccc(NC(=O)c4cccs4)c3)nc12 | -1.6 | 18.5 | 3.2 | -0.7 | -0.1 | -0.6 | x | x
O=C(NCC1CCCO1)c1cc(-c2ccccc2F)no1 (stereo not drawn) | 0.0 | 7.1 | 19.6* | 1.4 | 2.1 | 5.6* | 33.3* | 0.5
COC(=O)c1ccc(OS(=O)(=O)N(C)C)cc1 | -0.3 | 0.9 | 20.1* | 0.8 | 1.1 | 1.3 | 5.8 | 0.1
CCS(=O)(=O)Nc1cc2c3c(c1)CCC(=O)N3CCC2 | -0.5 | 7.7 | 0.7 | 0.9 | 1.1 | 1.4 | x | x
CCn1c(COc2cccc3cccnc23)nnc1SCC(=O)OC | -1.6 | -0.1 | -2.0 | 0.2 | 0.3 | -0.3 | x | x
NC(=O)C1Cc2ccccc2CN1S(=O)(=O)c1ccc(Cl)s1 (stereo not drawn) | -1.5 | 0.4 | 0.4 | -0.1 | 0.3 | -1.3 | x | x
CC1(C)OC(C)(C)C(=N/O)/C1=N\N | -0.6 | x | -4.8 | 0.4 | x | 0.3 | x | x
CCN(CC)c1ccc(/C=N/NC(=O)c2cnccn2)cc1 | -0.1 | x | 18.0* | -0.5 | 0.1 | 1.1 | 18.0* | 0.4
Clc1cccc(Cl)c1/C=C/c1ccn[nH]1 | -0.5 | -3.5 | 6.2 | -0.5 | -1.2 | -1.8 | x | x
CCc1ccc(NC(=S)/N=C(\N)Nc2nc(C)c3cc(CC)ccc3n2)cc1 | -1.8 | -2.3 | 0.5 | -1.3 | -0.7 | -2.1 | x | x
Cc1ccc(C(=O)COC(=O)c2ccc(O)cc2)cc1 | -0.8 | 1.8 | 14.1* | 0.9 | 1.8 | -0.1 | 8.5 | 0.3
O=C(Nc1ccc2c(c1)CCC2)c1cc(F)cc(F)c1 | -0.3 | -0.1 | 14.2* | 4.1* | 2.3 | 0.4 | 12.5* | 0.4
Cc1nc(NC(=O)c2ccc3c(c2)OCO3)ccc1Br | 0.0 | 14.3 | 15.8* | 3.1 | 4.3* | 1.6 | 13.8* | 0.7
O=C(NC1CCCCC1)c1cc(-c2ccccc2O)on1 | 0.2 | -7.7 | 13.4* | 2.1 | 2.6 | 0.7 | 15.2* | 0.7
COc1ccc(NC(=O)CSc2nc(N)c3cc4c(nc3n2)CCCC4)cc1 | -1.4 | 13.7 | 17.6* | -0.6 | -0.6 | -0.6 | 5.1 | 0.3
COc1ccc(C)cc1NC(=O)CNC(C)C(=O)Nc1cc(Cl)ccc1Cl (stereo not drawn) | -1.4 | 7.4 | -1.4 | -0.4 | -0.2 | -3.1 | x | x
O=S(=O)(N=C1C=CC(=NS(=O)(=O)c2ccccc2)c2ccccc21)c1ccccc1 | -0.6 | x | -2.7 | -1.6 | 0.2 | 1.3 | x | x
COc1ccc(-c2noc(-c3ccccc3-c3ccccc3)n2)cc1 | -1.4 | -5.7 | 0.7 | -0.2 | -1.1 | -0.1 | x | x
CCN1CCN(C(=O)c2ccc(-c3nc4ccccc4s3)s2)CC1 | 0.8 | 0.9 | 17.4* | 4.3* | 2.5 | 3.8 | 11.2* | 0.8
Cn1c(O)c(N=NC(=O)c2cc(-c3cccs3)nc3ccccc23)c2ccccc21 | -0.5 | 17.2 | 0.2 | 0.0 | -1.3 | 2.5 | x | x
SMILES | ssDAF12 agonist | AHR activator | hgDAF12 agonist | DAX1 inh-1 | DAX1 inh-2 | hcDAF-12 act | hgDAF12 ag | LXR ag 2
O=C(C1=C(c2ccccc2)C(=O)c2ccccc2C1=O)c1ccccc1 | -2.5 | x | -12.3 | -4.3 | -5.7 | -4.9 | x | x
CC(OC(=O)c1cccc(S(=O)(=O)N2CCOCC2)c1)C(=O)NC1CCCCC1C (stereo not drawn) | -1.1 | 0.0 | 17.9* | -0.1 | 0.3 | -0.4 | -0.1 | 0.0
Cc1cccc(NC(=O)CNC(=O)[C@@H](Cc2ccccc2)NC(=O)[C@H]2O[C@@H](n3ccc(N)nc3=O)[C@H](O)[C@@H]2O)c1C | -0.9 | x | 2.0 | -0.8 | x | -2.2 | x | x
Cc1cc2nc(-c3ccc(SCC(=O)Nc4nccs4)nc3)[nH]c2cc1C | -0.2 | x | 3.8 | 1.3 | -1.0 | 4.1 | x | x
CC(/C=N/NC(=O)c1nn(C)c(C)c1Br)=C\c1ccccc1 | -0.2 | -5.0 | 13.8* | 2.2 | 2.2 | 3.2 | 9.2 | 0.3
COc1ccccc1Oc1ccc(N2CC(C(=O)OCC(=O)c3ccccc3)CC2=O)cc1 (stereo not drawn) | -1.1 | -1.2 | -2.8 | 1.7 | 0.1 | -0.5 | x | x
O=C(Nc1ccc(N2CCOCC2)c(Cl)c1)c1cccc(F)c1 | 0.4 | 7.5 | 14.3* | 1.9 | 0.6 | 4.1 | 16.0* | 0.6
CCOC(=O)CN1C(=O)C(C)(C)Oc2ccc(C(=O)Nc3ccccc3OC)cc21 | -1.6 | 15.0 | -1.0 | -0.6 | -1.3 | -2.2 | x | x
O=C(c1cc(-c2ccc(Cl)cc2)on1)N1CCCC1 | 1.1* | -5.7 | 13.5* | 2.7 | 1.9 | 3.6 | 15.7* | 0.9
Cn1cccc1/C=C1\SC(=O)N(c2ccccc2)C1=O | -0.3 | -4.8 | 16.2* | 1.7 | 3.0 | 3.1 | 19.9* | 0.7
CC(=O)Nc1ccc(N=Nc2ccccc2)cc1 | -0.6 | -2.3 | 15.8* | 4.2* | 2.4 | 4.5 | 15.1* | 0.5
CC1CN(C(=O)COC(=O)/C=C/c2cccc([N+](=O)[O-])c2)CC(C)O1 (stereo not drawn) | -1.2 | 12.4 | 0.5 | -1.3 | -0.1 | -0.6 | x | x
O=C(O)c1ccc(NC(=O)C2C3CCC(O3)C2C(=O)O)cc1 (stereo not drawn) | 1.4* | -0.3 | 14.0* | 0.9 | 1.1 | 6.0* | 3.1 | 0.0
O=S1c2ccccc2Sc2ccccc21 | -0.8 | x | -0.7 | 0.6 | 0.0 | -0.1 | x | x
CCOc1ccc(OCc2cccc(C(=O)N3CCCCCC3)c2)cc1 | 0.0 | -2.0 | 15.8* | 3.8* | -5.6 | 4.6 | 16.4* | 0.7
CC(C)Cc1ccc(/C=C/C(=O)N2CCCCC2)cc1 | 0.4 | 11.8 | 15.5* | 4.5* | 3.3 | 2.6 | 14.4* | 0.5
COc1ccc(/C=C2\SC(=O)N(CCc3nnc(N)s3)C2=O)cc1 | 0.7 | 11.5 | 16.0* | 4.1* | 1.6 | 3.7 | 10.3 | 0.8
Cc1ccc(/C=C/C(=O)c2ccc(N3CCOCC3)cc2)s1 | -0.7 | -2.6 | 14.4* | 0.1 | -0.5 | 1.8 | 9.3 | 0.8
Cc1ccccc1S(=O)(=O)N(C)C[C@H]1OCc2cnnn2CCCC(=O)N([C@H](C)CO)C[C@@H]1C | -0.9 | x | 1.6 | -0.4 | x | -0.3 | x | x

Screens as filed in PubChem.
